# Screening data as filed in PubChem.
# Only some compounds are listed: those with a hit (about 6.6% of all), similar ones and a draw of the others.
# RGS4 inhibitor: blocks human RGS4-accelerated GTP hydrolysis. P49798. 0.039% of 390,000 active. Potency, µM (top dose mostly 114 µM), inactives show at the highest dose activity change, negative = inhibition, actives largely listed as inhibitors. Transcreener GDP fluorescence polarization, RGS4-accelerated GTP hydrolysis; note: % is set by controls: 0 for no effect and ±100 for the full control effect; nearly all actives have a fitted effect of over 75% in size
# Target sequence (P49798 whole entry, looked up): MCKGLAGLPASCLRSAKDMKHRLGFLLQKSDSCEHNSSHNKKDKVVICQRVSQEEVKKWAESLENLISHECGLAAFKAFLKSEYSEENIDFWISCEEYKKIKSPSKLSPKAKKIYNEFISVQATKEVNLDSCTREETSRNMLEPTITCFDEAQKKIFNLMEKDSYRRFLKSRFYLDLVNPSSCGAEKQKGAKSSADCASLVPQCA
#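 MLSMR compounds (23 nl, pin-transferred) preincubated 10 min at room temperature with a 500nM (2x) first reagent, then RGS4 at 900nM (2x) plus Transcreener GDP mix added; fluorescence polarization (620/688 nm) read before and after 90 min at 30 °C.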
# KB-V1 MDR tox: KB-V1 MDR subline cytotoxicity; KB-V1 MDR cells viability, CellTiter-Glo, 72 h; Potency, µM (top dose mostly 46.1 µM), hits mostly cytotoxic; 3.4% of 400,000 active; note: % is set by controls: 0 for no effect and ±100 for the full control effect; nearly all actives have a fitted effect of over 60% in size
#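 qHTS viability screen in drug-selected KB-V1 MDR cells: 72 h compound treatment at 37 degrees C, ATP luminescence end point.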
# SW480 rerep: inducers of DNA re-replication in SW480 colon cancer cells; Potency, µM (doses to about 46.1 µM), without a hit: top-dose re-replication activation, hits mostly activators; 1.8% of 340,000 active; SW480 DNA re-replication, Hoechst DNA content imaging, 48 h; note: % of control where 0% means no effect; nearly all actives have a fitted effect of over 55% in size
#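 SW480 cells exposed to compounds for 48 hr at 37 C, 5% CO2, then Hoechst-stained 40 min. Nuclear DNA content imaged by fluorescence scanning (405 nm excitation, 500-530 nm emission); re-replication scored as increased high-intensity nuclei.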
# KB-3-1 cytotox: KB-3-1 parental cell cytotoxicity; Potency, µM (doses to about 46.1 µM), usual class: cytotoxic; KB-3-1 viability, CellTiter-Glo ATP luminescence, 72 h; 1.4% of 400,000 active; note: % is set by controls: 0 for no effect and ±100 for the full control effect; nearly all actives have a fitted effect of over 60% in size
#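 Cytotoxicity measured as CellTiter-Glo luminescence after 72 h at 37 C. Compound titrations were pinned onto drug-naive KB-3-1 parental adenocarcinoma cells grown in DMEM with 10% FBS, and normalized data fitted to concentration-response curves.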
# TSG101-PTAP inh: blocks PTAP/TSG101 interaction to inhibit HIV-1 budding | AID 493005 | Potency, µM (top dose mostly 115 µM), inactives show at the highest dose activity change, negative = inhibition, actives largely listed as inhibitors | Q99816 | Fluorescence polarization, FITC-PTAP peptide / Tsg101 binding | 340,000 tested, under 10 active; active = well fitted inhibition curve with a large enough effect in the main read-out, with a control signal flat, not every such curve was filed as active; inconclusive = small, poorly fitted or top-dose-only effect, or effect the other way, or a change in a side signal; inactive = no such curve, though single readings can be large or run the other way; note: % of control where 0% means no effect
#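 Tsg101 binding domain (10 uM final) was mixed with compound and a FITC-labeled PTAP peptide (50 nM final) in HEPES pH 7.5 buffer with NaCl, Tween 20, EDTA and TCEP; fluorescence polarization was read after 20 min at r.t.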
# MCF10A rerep: inducers of DNA re-replication in MCF 10A breast cells. MCF 10A DNA re-replication, Hoechst nuclear intensity, 48 h. Potency, µM (highest dose often 46.1 µM), for the others: at the highest dose activity, positive = re-replication, usual class: activators. 2.9% of 350,000 active; note: % of control where 0% means no effect; nearly all actives have a fitted effect of over 50% in size
# An asterisk follows results filed as active; i = inactive; u = inconclusive; x = not tested or not shown; [ ] = dose if it differs, or a comment. Unless noted, calls come from the whole dose curve; as a rule, active = well fitted curve in the direction sought with a large enough effect; inconclusive = small, poorly fitted or top-dose-only effect, or another doubt; inactive = no such curve, though single readings can be large; an effect the other way counts as inactive or inconclusive. Potency is the fitted concentration of half-maximal effect.
SMILES,RGS4 inhibitor,KB-V1 MDR tox,SW480 rerep,KB-3-1 cytotox,TSG101-PTAP inh,MCF10A rerep
O=C(Nc1cnccn1)Nc1ccccc1Cl,-13%,9.2µM*,10%,u,2%,-2%
Cc1ccn2c(Nc3ccccc3)c(-c3ccccn3)nc2c1,-20%,u,u,u,-1%,16µM*
Cc1ccc2nc(-c3cccs3)c(Nc3c(C)cccc3C)n2c1,-6%,i,x,i,x,x
CC1Cc2cc(-c3csc(NC(=O)Cc4ccccc4)n3)ccc2N1S(C)(=O)=O (configuration not stated),2%,3.3µM*,2%,21µM*,-6%,16%
Cc1ccc(S(=O)(=O)N(C)CCN(C)c2nc(-c3cccs3)nc3ccccc23)cc1,2%,x,x,x,x,x
CC1CC(C)CN(c2oc(-c3ccc(OCc4ccccc4Cl)cc3)nc2C#N)C1 (configuration not stated),28%,i,x,u,x,x
O=C1c2ccccc2C(=O)c2c(/C=C/N3CCCCC3)ccnc21,-52%,2.3µM*,21µM*,7.3µM*,-8%,u
CN(Cc1nc(-c2ccccn2)no1)S(=O)(=O)c1ccccc1,6%,i,-1%,i,-3%,-3%
CSc1ccc(C2NC(=O)c3ccccc3N2)cc1 (configuration not stated),-1%,u,9.2µM*,u,-1%,16µM*
CCS(=O)(=O)Nc1cc(-c2nc3cccnc3s2)ccc1C,-39%,i,1%,i,-3%,u
COc1ccc(OC)c(C2=CC(=O)C[C@H](c3ccc(F)cc3)C2)c1,x,i,x,i,x,x
O=C(Cn1c(=O)n(-c2ccccc2)c(=O)c2c3c(sc21)CCC3)c1ccc(Br)cc1,13%,i,x,i,x,x
Cc1cccc(CSC(Nc2ccc(F)cc2)=C(C#N)C#N)c1,-20%,u,u,16µM*,-6%,15µM*
Cc1ccc(CN(Cc2ccco2)C(=O)c2ccccc2Cl)o1,-7%,x,x,x,x,x
CCOc1ccc(NC(=O)NCCCn2c(C)nc3cc(C)c(C)cc32)cc1,5%,23µM*,7%,i,4%,4%
CCn1c(=NC(=O)C2COc3ccccc3O2)sc2c(OC)ccc(OC)c21 (configuration not stated),-2%,9.2µM*,-24%,i,3%,16%
COc1cc(/C=C(/C(=O)c2cccs2)c2nc3ccccc3[nH]2)cc(OC)c1O,u,21µM*,23µM*,3.7µM*,-3%,16µM*
CCc1noc(-c2ccc(NC(C)c3ccccc3)c([N+](=O)[O-])c2)n1 (configuration not stated),21%,i,x,i,x,x
O=c1[nH]nc(Cc2ccc(-c3ccc(Cl)cc3)o2)c2ccccc12,22%,i,u,i,-11%,8.2µM*
O=C(COc1ccccc1/C=C1\SC(=S)NC1=O)Nc1ccc(F)cc1,2%,i,u,i,-3%,1.5µM*
Cc1cccc(-c2nc3ccccc3n3c(-c4ccccc4)c4c(=O)n(C)c(=O)n(C)c4c23)c1,30%,i,x,i,x,x
Nc1nc(=S)c2snnc2[nH]1,x,i,x,i,x,x
CCCc1nnc(NC(=O)Cn2c(=O)sc3ccccc32)s1,-10%,18µM*,1%,i,-4%,-5%
CCCCNC(=S)N(C)/N=C/c1ccc(OCc2ccc(C(=O)OC)cc2)c(OC)c1,-8%,13µM*,3%,i,0%,u
OC(c1cc(C(F)(F)F)nc2c(Cl)cc(Cl)cc12)C1CCCCN1 (configuration not stated),1%,u,u,u,0%,u
Cc1c(N(C)S(=O)(=O)c2ccc(Cl)c(C(=O)N3CCC(C(N)=O)CC3)c2)c(=O)n(-c2ccccc2)n1C,28%,i,6.5µM*,i,0%,8%
